The full list was thinned out, with hits kept by preference.
nsP2pro inh: inhibitors of chikungunya virus nsP2 protease; Q8JUX6; FRET peptide cleavage, nsP2pro, fluorescence 1 h; Potency, µM (top dose mostly 24.9 µM), inactives show top-dose activity change, negative = inhibition, most hits filed as inhibitors; actives 1.1% (n = 31,000); also: nearly all actives have a fitted effect of over 60% in size
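Enzyme 150 nM, substrate 2.5 uM (both final); Tris-HCl 10 mM pH 8.0 + 0.01% Tween 20; cpd up to 25 uM, 7 pts; 15 min preinc., 1 h RT; fluorescence ex 525/em 598.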
CHIKV nsP2 cell: cell-based CHIKV nsP2 protease inhibition, secondary | shares compounds with nsP2pro inh | cell-based CHIKV nsP2 protease reporter assay | Potency, µM (titrated, usually from 51.1 µM), for inactives: top-dose activity change, negative = inhibition, most hits filed as inhibitors | actives 10% (n = 450) | AID 1964100; also: nearly all actives have a fitted effect of over 70% in size
CHIKV NSP2 FL: full-length CHIKV NSP2 protease inhibition, selectivity | Full-length CHIKV NSP2 protease enzymatic counterscreen | shares compounds with nsP2pro inh | Potency, µM (top dose mostly 50.7 µM), without a hit: at the highest dose activity change, negative = inhibition, usual class: inhibitors | AID 1964101 | actives 39% (n = 410); also: nearly all actives have a fitted effect of over 65% in size
Furin counterscr: human furin inhibition, counterscreen for nsP2pro inhibitors | shares compounds with nsP2pro inh | Recombinant human furin enzymatic counterscreen, fluorogenic substrate | Potency, µM (series often up to 50.6 µM), inactives show at the top dose activity change, negative = inhibition, most hits filed as inhibitors | actives 6% (n = 410) | AID 1964102
Target sequence (P09958 whole entry, looked up): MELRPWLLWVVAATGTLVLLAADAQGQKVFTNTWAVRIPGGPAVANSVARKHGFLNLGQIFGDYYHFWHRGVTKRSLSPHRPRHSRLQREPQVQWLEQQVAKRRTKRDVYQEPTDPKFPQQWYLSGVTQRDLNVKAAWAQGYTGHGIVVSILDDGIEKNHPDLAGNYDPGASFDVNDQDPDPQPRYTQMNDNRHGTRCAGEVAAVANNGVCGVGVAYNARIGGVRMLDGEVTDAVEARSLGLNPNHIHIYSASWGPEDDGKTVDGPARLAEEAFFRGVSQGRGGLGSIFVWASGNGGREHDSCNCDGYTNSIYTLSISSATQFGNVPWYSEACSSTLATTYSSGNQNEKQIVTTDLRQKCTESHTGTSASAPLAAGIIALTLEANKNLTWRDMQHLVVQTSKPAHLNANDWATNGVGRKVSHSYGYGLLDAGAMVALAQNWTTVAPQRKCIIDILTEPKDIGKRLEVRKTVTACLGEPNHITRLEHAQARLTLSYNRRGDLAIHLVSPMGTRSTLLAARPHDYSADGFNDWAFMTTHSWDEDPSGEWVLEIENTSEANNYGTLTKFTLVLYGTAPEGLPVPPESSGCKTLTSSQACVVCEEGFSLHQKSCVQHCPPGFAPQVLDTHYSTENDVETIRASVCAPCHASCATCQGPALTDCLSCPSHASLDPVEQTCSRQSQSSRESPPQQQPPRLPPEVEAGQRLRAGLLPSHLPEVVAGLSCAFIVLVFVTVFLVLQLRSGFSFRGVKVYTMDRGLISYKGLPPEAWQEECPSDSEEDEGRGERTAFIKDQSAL
nsP2 NS23 pep: blocks CHIKV nsP2 protease cleavage of endogenous NS2/3 peptide; shares compounds with nsP2pro inh; Purified CHIKV nsP2 protease, endogenous NS2/3 peptide cleavage; Potency, µM (doses to about 51 µM), for the others: top-dose activity change, negative = inhibition, actives largely listed as inhibitors; actives 34% (n = 410); also: nearly all actives have a fitted effect of over 55% in size
Papain counter: selectivity counter-screen for CHIKV nsP2 protease inhibitors: papain | shares compounds with nsP2pro inh | purified papain protease activity, enzymatic inhibition | Potency, µM (titrated, usually from 51 µM), for inactives: at the top dose activity change, negative = inhibition, most hits filed as inhibitors | actives 5% (n = 410) | AID 1964104
nsP2pro confirm: confirmation of CHIKV nsP2 protease inhibitors. shares compounds with nsP2pro inh. CHIKV nsP2 protease enzymatic activity, qHTS. Potency, µM (series often up to 25.5 µM), for inactives: top-dose activity change, negative = inhibition, hits mostly inhibitors. actives 43% (n = 410). AID 1964105; also: nearly all actives have a fitted effect of over 75% in size
HCV NS3 counter: HCV NS3/4A protease inhibition, counterscreen. shares compounds with nsP2pro inh. HCV NS3/4A protease biochemical counterscreen. Potency, µM (series often up to 50.9 µM), hits mostly inhibitors. actives 20% (n = 410). AID 1964106; also: nearly all actives have a fitted effect of over 55% in size
Active calls of the source: *; i = inactive; ? = inconclusive; [ ] = remark or other dose. Calls follow the shape of the full dose curve. % is scaled to controls: 0 for no effect and ±100 for the full control effect; potency is read from the fitted curve at half-maximal effect.

SMILES | nsP2pro inh | others
CC(=O)Oc1cc2c(s1)CCN(C(C(=O)C1CC1)c1ccccc1F)C2 (stereo not given) | ? | CHIKV nsP2 cell=1.7%;CHIKV NSP2 FL=?;Furin counterscr=-10.3%;nsP2 NS23 pep=?;Papain counter=?;nsP2pro confirm=?;HCV NS3 counter=i
Cc1cccc(-c2noc(CNC(=O)c3ccco3)n2)c1 | -10.0%
Cc1oc(-c2ccc(C(=O)NCCCOC(C)C)cc2)nc1CS(=O)(=O)c1ccccc1 | -17.7%
Cc1ccc(C)c(SC2CS(=O)(=O)c3ccccc32)c1 (stereo not given) | -3.4%
Cc1cccc(NC(=O)N[C@H]2CN(C)c3ccccc3C(c3ccccc3)=N2)c1 | ? | CHIKV nsP2 cell=40.3%;CHIKV NSP2 FL=?;Furin counterscr=-9.5%;nsP2 NS23 pep=?;Papain counter=-10.5%;nsP2pro confirm=?;HCV NS3 counter=i
COc1ncccc1-c1n[nH]c2c1CC(=O)N(c1ccccc1)C2 | 11.4%[39.2 µM]
CCCS(=O)(=O)Nc1ccc(=O)n2c1[C@@H]1C[C@@H](CN(C(=O)Nc3ccc(OC)cc3)C1)C2 | ? | CHIKV nsP2 cell=3.0%;CHIKV NSP2 FL=?;Furin counterscr=-9.3%;nsP2 NS23 pep=?;Papain counter=-1.7%;nsP2pro confirm=?;HCV NS3 counter=?
CN1CCN(c2cc(-c3nc(Nc4ccc(F)c(F)c4)c4ccccc4n3)ccn2)CC1 | 3.0%
CC(C)CN(Cc1cccnc1)C1CN(S(=O)(=O)Cc2ccccc2F)C1 | i
COc1ccc(NC(=O)C(OC(=O)CNC(=O)c2ccccc2)c2ccccc2)c(C)c1 (stereo not given) | -3.6%
O=[S+]([O-])(Nc1nccs1)c1ccc(NCc2cccc(Cl)c2)cc1 | 1.7%
Oc1ccc(NCCN2CCCC2)cc1 | 3.7%[39.2 µM]
COc1cccc(NC(=S)N2CCN(c3cccc(Cl)c3Cl)CC2)n1 | -13.5%
CCCCCCCC(=O)N[C@H](CN1CCCC1)[C@H](O)c1ccc2c(c1)OCCO2 | -7.4%
Cc1cc(=O)oc2c3c(ccc12)OCN(Cc1ccccc1Cl)C3 | 32.3%
O=C1CC(c2c(F)cccc2Cl)c2c(ccc3ccccc23)N1 (stereo not given) | -15.1%
C/C(=N\NC(=O)C(NC(=O)c1ccccc1)c1n[nH]c(=O)c2ccccc12)c1cccc(Br)c1 (stereo not given) | 9.88µM* | CHIKV nsP2 cell=40.8%;CHIKV NSP2 FL=-1.8%;Furin counterscr=-8.0%;nsP2 NS23 pep=-17.6%;Papain counter=-15.0%;nsP2pro confirm=-7.6%;HCV NS3 counter=i
O=C(COc1ccc(F)cc1)N1CCCCC1c1nc(-c2cnccn2)n[nH]1 (stereo not given) | i
Cc1ccc(OCCn2c(CCNC(=O)Cc3cc(F)ccc3F)nc3ccccc32)cc1 | -3.5%
CN1CCC(c2c[nH]c3ccc(NC(=O)c4ccc(F)cc4)cc23)CC1 | 15.5%
CN[C@@H](C)C(=O)N1CCC(c2cc(N3CCOCC3)nc(C)n2)CC1 | -5.0%
COc1cc(CCN)ccc1O | ? | CHIKV nsP2 cell=8.2%;CHIKV NSP2 FL=-2.7%;Furin counterscr=3.5%;nsP2 NS23 pep=-3.6%;Papain counter=-7.9%;nsP2pro confirm=-15.1%;HCV NS3 counter=i
Cc1cccc(-c2noc([C@@H]3Cc4nc[nH]c4CN3C(=O)NC3CCCCC3)n2)c1 | 0.631µM* | CHIKV nsP2 cell=50.7%;CHIKV NSP2 FL=5.3µM*;Furin counterscr=-2.6%;nsP2 NS23 pep=7.49µM*;Papain counter=-12.1%;nsP2pro confirm=2.06µM*;HCV NS3 counter=i
COc1ccc(-c2cc([C@H]3CN4CC[C@H]3C[C@@H]4COC(=O)NC3CCCCC3)nc(C)n2)cc1 | i
C#CCN(Cc1cc2c(=O)n(C)c(CN3CCN(C)CC3)nc2cc1Cl)c1ccc(C(=O)NCc2cccnc2)cc1 | 168.3%
SMILES | nsP2pro inh | others
O=C(NCCc1ccccc1)N1CC(c2noc(C3CCCN3CC3CC3)n2)C1 (stereo not given) | i
CS(=O)(=O)CCNCc1ccc(-c2ccc3ncnc(Nc4ccc(OCc5cccc(F)c5)c(Cl)c4)c3c2)o1 | 75.5%
COC(=O)C1=CO[C@@H](O[C@@H]2O[C@H](CO)[C@@H](O)[C@H](O)[C@H]2O)[C@H]2[C@@H]1C=C[C@]21C=C([C@H](C)OC(=O)/C=C/c2ccc(O)cc2)C(=O)O1 | 1.65µM* | CHIKV nsP2 cell=-29.1%[17.6 µM];CHIKV NSP2 FL=3.43µM*;Furin counterscr=-3.1%[17.3 µM];nsP2 NS23 pep=?;Papain counter=-10.3%[17.2 µM];nsP2pro confirm=1.33µM*;HCV NS3 counter=?
COC(=O)c1cccc(CNCC2=CC(C)(C)COc3ccc(OC)cc32)c1 | i
COc1ccc(CC(=O)N2C[C@@H]3C[C@H](C2)c2c(-c4ccc(NC(C)=O)cc4)ccc(=O)n2C3)cc1 | -4.5%
O=C(NC1CCN(Cc2cccc(-c3cccs3)c2)CC1)c1cccc(Cl)c1 | i
Cc1cc(C)nc(NC(=S)N2CCN(Cc3c(F)cccc3Cl)CC2)c1 | -4.0%
O=C(N[C@H]1CCCc2c1cnn2-c1ccc(F)cc1F)c1ccccn1 | i
C=C(C(=O)O)C1CC2=C(C)C(=O)CC2C(C)CC1O (stereo not given) | 4.42µM* | CHIKV nsP2 cell=?;CHIKV NSP2 FL=?;Furin counterscr=-4.6%;nsP2 NS23 pep=?;Papain counter=-3.2%;nsP2pro confirm=?;HCV NS3 counter=i
C=C1C(=O)O[C@@H]2C[C@@H](C)[C@]34C[C@]5(C(=O)O[C@H]6CC(C)=C([C@H](C)CCCO)[C@H](OC(=O)C(C)CC)[C@H]65)[C@@H](C(C)=C3C[C@@H]12)[C@H]4OC(C)=O (stereo not given in full) | 13.1%[10 µM]
COc1ccc(CNc2ccc(S(=O)(=O)Nc3nccs3)cc2)c(O)c1 | -6.1%
COc1cccc(CN2Cc3cc(NC(=O)Cc4cccs4)ccc3OCC2=O)c1OC | 4.6%
Cc1nn(-c2ccc(C(F)(F)F)cc2)c(C)c1[C@@H]1C=C[C@@H](NC(=O)NC(C)C)C1 | 1.41µM* | CHIKV nsP2 cell=2.11µM*;CHIKV NSP2 FL=-4.3%;Furin counterscr=14.9µM*;nsP2 NS23 pep=18.8µM*;Papain counter=-1.0%;nsP2pro confirm=2.59µM*;HCV NS3 counter=11.9µM*
O=C1Nc2cc(Cl)ccc2/C1=C\c1cc(Cl)c(O)c(Cl)c1 | i
COc1ccccc1C(c1c(O)cc(C)n(Cc2ccco2)c1=O)N1CCCCC1 (stereo not given) | -21.1%
O=C(O)C(O)C(O)C(=O)O (stereo not given) | -6.1%
CC(=O)NC1CC2(CCN(C(=O)CCCNC(=O)OC(C)(C)C)CC2)Oc2ccccc21 (stereo not given) | ? | CHIKV nsP2 cell=-3.7%;CHIKV NSP2 FL=-72.3%;Furin counterscr=-4.5%;nsP2 NS23 pep=?;Papain counter=-4.3%;nsP2pro confirm=?;HCV NS3 counter=?
Cc1cc(/C=C2/C(=O)Nc3ccccc32)cc(C)c1O | i
COc1cccc(N2C(=O)NC(=NC3CCCCC3)C23CCCN(Cc2ccsc2)C3)c1 (stereo not given) | i
O=C(Nc1ccccc1)N[C@H]1CO[C@H]2[C@@H]1OC[C@@H]2Nc1nccc(-c2cccs2)n1 | 50.0%[39.2 µM]
CC(C)=CCC(O)/C(C)=C/CO[C@@H]1O[C@H](CO)[C@@H](O)[C@H](O)[C@H]1O (stereo not given in full) | 10.7%
CCc1nc(-c2c3n(c(=O)n(CC(=O)Nc4cc(C)on4)c2=O)CCCC3)no1 | 4.4%
Nc1ncnc2c1ncn2CCNCCCCCO | 17.9%
COc1ccc(NC(=O)N2CCC3(CC2)SCC(=O)N3c2ccc(F)cc2)cc1 | -1.3%

Assay outcomes: PubChem BioAssay, National Center for Advancing Translational Sciences (NCATS)
